Most compounds without a hit are left out; they make up all but 2.6% or so of the library.
Anthrax LT inh: blocks cellular internalization of anthrax lethal toxin. actives 0.67% (n = 70,000). AID 912. Potency, µM (highest dose often 40 µM), hits mostly inhibitors. Cells, anthrax lethal toxin internalization, FRET ratio (460/530); note: nearly all actives have a fitted effect of over 50% in size
AmpC inh det: blocks E. coli AmpC beta-lactamase in presence of detergent; P00811; purified AmpC, nitrocefin hydrolysis with detergent; Potency, µM (doses to about 28.7 µM); actives 0.09% (n = 71,000); AID 584; active = well fitted curve in the direction sought with a large enough effect; inconclusive = small, poorly fitted or top-dose-only effect
Target sequence (P00811 whole entry, looked up): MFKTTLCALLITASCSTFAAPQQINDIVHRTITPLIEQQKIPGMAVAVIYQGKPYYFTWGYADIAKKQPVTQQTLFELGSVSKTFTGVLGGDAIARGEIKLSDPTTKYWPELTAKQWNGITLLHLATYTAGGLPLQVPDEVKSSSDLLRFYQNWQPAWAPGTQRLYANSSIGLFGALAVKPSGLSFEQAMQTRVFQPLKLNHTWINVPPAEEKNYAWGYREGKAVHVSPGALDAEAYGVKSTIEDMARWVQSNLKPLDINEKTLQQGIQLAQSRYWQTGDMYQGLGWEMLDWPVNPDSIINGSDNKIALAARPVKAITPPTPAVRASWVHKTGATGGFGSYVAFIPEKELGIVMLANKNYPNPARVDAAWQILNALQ
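E. coli AmpC (5.3 nM) in 20 mM phosphate pH 7.0 with 0.01% Triton X-100, preincubated 15 min RT with compound; nitrocefin (2 uL of 800 uM stock) hydrolysis followed by 480 nm absorbance every 20 s over 4 min.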
SmPrx2 inh: inhibitors of Schistosoma mansoni peroxiredoxin 2. S. mansoni Prx2 activity coupled to TGR/GSH (TGR is thioredoxin glutathione reductase), NADPH fluorescence loss, qHTS. actives 0.07% (n = 65,000). Potency, µM
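qHTS, coupled TGR/Prx2 format; 15 min compound preincubation at RT; reaction started with H2O2 (2.5 mM aliquot); kinetic NADPH fluorescence decrease, ex 365/em 450 nm.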
AmpC nodet inh: blocks E. coli AmpC beta-lactamase in absence of detergent. AmpC nitrocefin hydrolysis, absorbance 480 nm, no detergent. AID 585. actives 1.8% (n = 71,000). Potency, µM (highest dose often 28.7 µM)
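AmpC in 20 mM phosphate buffer pH 7.0 was preincubated 15 min at room temperature with compounds. Nitrocefin (800 uM stock) was then added and hydrolysis followed at 480 nm every 20 s for 4 min.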
A number is an active result; i = inactive; ? = inconclusive; nt = no result given; [ ] = remark or other dose. Unless noted, calls come from the whole dose curve.

SMILES	Anthrax LT inh	AmpC inh det	SmPrx2 inh	AmpC nodet inh
Nc1nc2n(n1)C(c1ccco1)CC(c1ccc(F)cc1)N2 (stereo not given)	i	i	i	i
Cc1ccccc1C1CC(c2ccc(Br)cc2)Nc2nc(N)nn21 (stereo not given)	i	i	i	i
O=C(Cn1ncc2c(=O)oc3ccccc3c21)N1CCC(N2CCCCC2)CC1	i	i	i	3.2µM[single pt active]
COc1ccc(-n2c(Cc3cc(=O)[nH]c(=O)[nH]3)nnc2SCC(=O)N2CCCC2)cc1	i	i	i	3.98µM[single pt active]
COC(=O)C1=C(C)Nc2ccc(C)cc2S1	i	i	i	4µM[single pt active]
C[C@@]12C(=O)OC(=O)[C@@]1(C)[C@H]1CC[C@@H]2O1	?	i	i	i
N#CC1=C(N)NC(SCC(=O)Nc2ccccc2)=C(C#N)C12CCCC2	10µM	i	i	i
O=C(O)C1C(C(=O)O)C(C(=O)O)C1C(=O)O (stereo not given)	i[8 µM]	i[5.75 µM]	i	i[5.75 µM]
CC(C)CC(=O)N1CCN(Cc2cccc(F)c2)CC1	i	i	nt	i
Brc1ccccc1Cn1c(-c2cncs2)nc2ccccc21	10µM	i	i	i
CCn1c(SCC#N)nc2c(c1=O)C1(CCCC1)Cc1ccccc1-2	10µM	i	i	i
CCC(c1nnnn1Cc1cccs1)N1CCN(c2nc3ccccc3s2)CC1 (stereo not given)	10µM	i	i	i
COc1ccccc1NC(=O)c1nnn(CC(=O)Nc2ccccc2)c1N	i	i	i	i
Cc1ccc(S(=O)(=O)NCCn2c(C)cc3ccccc32)cc1	i	i	i	16µM[single pt active]
C[C@H](N[C@@H](C)CCc1ccccc1)[C@H](O)c1ccc(O)cc1	i	i	i	i
COc1ccc(OC)c(CCNC(=O)CC2Oc3ccccc3NC2=O)c1 (stereo not given)	i	i	i	i
Nc1nc2n(n1)C(c1cccc(Br)c1)CC(c1ccc(F)cc1)N2 (stereo not given)	i	i	i	i
COc1cccc(C2CC(c3ccccc3C)n3nc(N)nc3N2)c1 (stereo not given)	i	i	i	3.98µM[single pt active]
COc1ccc(NS(=O)(=O)c2ccc3oc(Nc4ccc5c(c4)OCCO5)nc3c2)cc1	12.6µM	i	i	3.16µM
CC1CCN(S(=O)(=O)c2ccc3c(c2)oc(=O)n3CC(=O)NCc2ccc3c(c2)OCO3)CC1	?	i	i	3.98µM
CN1CCC[C@@H]1c1cccnc1.O=C(O)c1ccccc1O.O=C([OH2+])c1ccccc1O.O=C([OH2+])c1ccccc1O.[Mn]	?	i[5.75 µM]	i	i[5.75 µM]
Cn1nc(OCC(N)=O)ccc1=O	i	i	i	i
COc1ccc(OC)c(Nc2nc(-c3cccs3)cs2)c1	?	i	i	i
CO/N=C(\C(=O)N[C@@H]1C(=O)N2C(C(=O)O)=C(COC(N)=O)CS[C@@H]12)c1ccco1	?	0.079µM	i	0.04µM
N#CC(CC(=O)O)=C(c1ccccc1)c1ccccc1	i[8 µM]	i[5.75 µM]	i	i[5.75 µM]
SMILES	Anthrax LT inh	AmpC inh det	SmPrx2 inh	AmpC nodet inh
CCOC(=O)C1CCN(CC(O)COc2ccc(C(C)(C)C)cc2)CC1 (stereo not given)	i	i	i	i
COc1ccc(C2=NOC(C(=O)Nc3ccc(C)cc3)C2)cc1OC (stereo not given)	i	i	i	i
COc1cc2c(cc1OC)[C@@]13CCN4C=C5CCO[C@H]6CC(=O)N2[C@@H]1[C@@H]6[C@H]5C[C@H]43	i[8 µM]	i[5.75 µM]	i	i[5.75 µM]
Cc1c(C(=O)NCc2ccc3c(c2)OCO3)oc2ccc(S(=O)(=O)N3CCC(C)CC3)cc12	i	i	i	i
CC(Sc1nc(-c2ccccc2)cc(C(F)(F)F)n1)C(=O)N1CCCC1 (stereo not given)	i	i	i	3.98µM[single pt active]
CCOc1ccc(-n2c(Cc3cc(=O)[nH]c(=O)[nH]3)nnc2SCC(=O)OC)cc1	i	i	i	3.98µM[single pt active]
O=C1c2c(O)cc(O)cc2O[C@@H](c2ccc(O)c(O)c2)[C@H]1O	i	i	i	i
Cc1nc2ccc(S(=O)(=O)NC(CC(C)C)C(=O)O)cc2s1 (stereo not given)	i	i	i	i
CCN1CCN(C(=O)C2CC(c3ccc(F)cc3)=NO2)CC1 (stereo not given)	i	i	i	3.98µM[single pt active]
COc1ccc(NC(=O)CC2Oc3ccccc3NC2=O)cc1 (stereo not given)	i	i	i	3.98µM[single pt active]
N=C1[C@@H](O)[C@]2(I)c3ccccc3N3C(=N)[C@H](O)[C@@H]4c5ccccc5N1[C@@H]4[C@@H]32	i[8 µM]	i[5.75 µM]	i	i[5.75 µM]
CCOC(=O)c1ccc(NC(=O)C2CCN(S(=O)(=O)c3ccccc3)CC2)cc1	3.98µM	i	i	i
CCc1cc(=O)oc2cc(C)c3c(C)coc3c12	i	i	i	i
N[C@H](Cc1c[nH]c2ccccc12)P(=O)(O)O	i[8 µM]	i[5.75 µM]	i	i[5.75 µM]
CC(C)[C@H](NC(=O)OC(C)(C)C)c1nnc(S(=O)(=O)Cc2c(F)cccc2Cl)o1	nt	0.79µM	i	1.3µM
Cc1cc(C)n2nc(SCC(=O)Nc3ccc(F)cc3)nc2n1	i	i	?	3.98µM[single pt active]
C/C(=C\C(=O)c1ccncc1)Nc1ccccc1O	2.51µM	i	nt	i
O=S(=O)(c1ccccc1)N1CCC2(CCCN(c3ccncc3)C2)CC1	1µM	i	i	i
N[C@H](Cc1ccc(F)cc1)C(=O)O	i	i	i	i
COc1ccccc1OCC(=O)N(Cc1nc(-c2ccc(Cl)cc2)no1)C(C)C	?	i	i	i
CCC(C)Sc1nnc(Cc2cc(=O)[nH]c(=O)[nH]2)n1-c1ccc(OC)cc1 (stereo not given)	i	i	i	3.16µM[single pt active]
NC(=O)c1cc(Cl)cn(-c2ccccc2)c1=O	i	i	i	3.2µM[single pt active]
O=C(Nc1ccc(S(=O)(=O)N2CCCCCC2)cc1)c1ccc(Br)o1	1.6µM	i	i	i
O=C(CSc1nnc(Cc2cc(=O)[nH]c(=O)[nH]2)n1-c1ccc(Cl)cc1)NCC1CCCO1 (stereo not given)	i	i	i	i
Cc1noc(C)c1S(=O)(=O)N(CC(=O)Nc1ccc2c(c1)OCO2)c1ccc(C(C)C)cc1	?	i	i	i
SMILES	Anthrax LT inh	AmpC inh det	SmPrx2 inh	AmpC nodet inh
COC(=O)CC[C@@H](C)[C@H]1CC[C@H]2[C@H]3CC[C@H]4C[C@@H]5CC[C@@]4(C)C3(O5)[C@@H](Br)[C@@H](Br)[C@@]12C	?	i[5.75 µM]	i	i[5.75 µM]
c1ccc(-c2cccc(N3CCC4(CCNCC4)CC3)c2)cc1	10µM	i	i	i
NCc1ccccc1CC(=O)N[C@@H]1C(=O)N2C(C(=O)O)=C(CSc3nnnn3CC(=O)O)CS[C@@H]12	i[3.58 µM]	i	i	i
O=S(=O)(O)c1cc(N=[N+]([O-])c2cc(S(=O)(=O)O)c3ccccc3c2)cc2ccccc12	i[8 µM]	i[5.75 µM]	i	i[5.75 µM]
COc1cccc(CNC(=O)c2nnn(CC(=O)Nc3ccc(C)c(C)c3)c2N)c1	i	i	i	i
O=S(=O)(O)n1ccnc1 (tested in a mixture with another compound)	i[8 µM]	i[5.75 µM]	i	i[5.75 µM]
CCN(CC)CCCCn1c(-c2ccccc2)nc2c(N(CCOC)CCOC)nc(C)nc21	i	i	nt	i
NCCc1ccc(S(=O)(=O)O)cc1[N+](=O)[O-]	i[8 µM]	i[5.75 µM]	i	i[5.75 µM]
CC(=O)c1c(O)c(C)c(O)c2c1OC1=CC(=O)[C@H](C(C)=O)C(=O)[C@]12C	?	i	i	i
CC1(C)S[C@@H]2[C@H](NC(=O)[C@@H](N)c3ccccc3)C(=O)N2[C@H]1C(=O)O[C@H]1OC(=O)c2ccccc21	i[3.58 µM]	?	i	0.04µM
COc1ccc(NC(=O)CCCC2=NS(=O)(=O)c3ccccc3N2)cc1	i	i	i	4µM[single pt active]
COc1ccc([C@@H]2OC[C@]3(COC(C)=O)[C@H](C)C=C(C)[C@@H]2[C@H]3C)cc1	?	i	i	i
CCc1cccc(OCC(=O)Nc2ccc(S(=O)(=O)Nc3onc(C)c3C)cc2)c1	i	i	i	3.98µM[single pt active]
